GluA2 TARP mod: GluA2-stargazin AMPA receptor complex modulation. HEK293 GluA2+stargazin, membrane potential dye (FDSS), glutamate EC50; hits were called plate by plate, in both directions. actives 3.5% (n = 40,000). calls only at 30 µM;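 active = any of four per-well response measures lying three or more SD from its plate-wide compound average, in either direction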
GIRK2 activator: Activates human GIRK2-containing potassium channels. P48051. HEK293 GIRK2/NPY4 cells, thallium flux fluorescence. activation (% efficacy), % for hits at 37.5 µM. 34,000 tested, under 10 active. AID 1259324;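 active = primary screen hit, no activity in plain HEK293 cells, and in GIRK2-only cells above 5% efficacy rising with concentration; inactive = the rest, including fluorescent compounds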;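 note: efficacy is normalized control-subtracted fluorescence 15 s after thallium addition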
Target sequence (P48051 whole entry, looked up): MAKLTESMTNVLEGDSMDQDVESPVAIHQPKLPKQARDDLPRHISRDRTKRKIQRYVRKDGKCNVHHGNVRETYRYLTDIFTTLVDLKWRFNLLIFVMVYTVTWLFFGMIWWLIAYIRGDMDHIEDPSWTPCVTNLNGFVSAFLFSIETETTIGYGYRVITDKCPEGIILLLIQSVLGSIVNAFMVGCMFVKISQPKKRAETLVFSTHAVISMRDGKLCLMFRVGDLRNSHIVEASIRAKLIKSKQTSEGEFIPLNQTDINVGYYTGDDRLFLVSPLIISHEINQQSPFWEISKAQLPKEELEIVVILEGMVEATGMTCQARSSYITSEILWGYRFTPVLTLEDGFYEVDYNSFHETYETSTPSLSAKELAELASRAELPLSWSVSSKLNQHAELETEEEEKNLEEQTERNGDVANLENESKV
Numbers without * were called inactive; i = inactive; . = not tested or not shown; + = active, no number; ! = not confirmed by another sample. The entries come from a sample that favours hits as a whole.

SMILES	GluA2 TARP mod	GIRK2 activator
Cc1cc(-c2nnc(NC(=O)c3ccc(S(=O)(=O)N(C)C)cc3)o2)nn1C	+	i
Cc1c(NC(=O)c2ccc(Cl)c(S(=O)(=O)N3CCCC3)c2)c(=O)n(-c2ccccc2)n1C	i	.
COc1ccccc1-c1ccc(N2CCC(C(=O)N3CCN(c4ccccc4OC)CC3)CC2)nn1	i	i
COc1ccc(CCNC(=O)C(=O)NCC2COC3(CCCCC3)O2)cc1OC (centres undefined)	i	.
CSc1nn(CC(=O)Nc2c(C)cccc2C)c(N)c1S(C)(=O)=O	+	i
CCCCn1c(=O)c2c(nc3n(C4CCCC4)c(C)cn23)n(C)c1=O	i	i
COc1cccc(C(=O)Nc2nnc(-c3ccc(C)c(C)c3)o2)c1	i	i
Cc1ccc(-n2ccnc2N2CCN(C(=O)c3ccc(C)c(C)c3)CC2)cc1	+	i
COCCn1c(SCc2ccc(C(F)(F)F)cc2)nnc1-c1cn(C)nc1OC	+	i
COc1ccccc1CNC(=O)CC1CCCCN1S(=O)(=O)c1ccc(F)cc1 (centres undefined)	i	.
O=C(CN1CCN(CC(=O)Nc2cccc(F)c2)CC1)Nc1ccc(Cl)cc1	+	.
Cc1cc(C)c2c(=O)[nH]c(SCC(N)=O)nc2n1	+	.
COc1ccc(S(=O)(=O)CCC(=O)Nc2nnc(-c3ccc4c(c3)CCCC4)o2)cc1	i	i
Cc1ccc(Oc2ccc(C(=O)Nc3ccc(Nc4cc(N5CCOCC5)nc(C)n4)cc3)cc2)nn1	i	i
Cn1nnc2c(=O)n(CC(=O)Nc3ccccc3C(F)(F)F)cnc21	i	i
Cn1c(=O)c2c(nc(N3CCOCC3)n2CCSc2nnnn2-c2ccccc2)n(C)c1=O	i	.
COc1ccc(OC)c(-c2nnc(NC(=O)c3ccnn3C)o2)c1	.	i
COCc1nc2ccccc2n1CC(O)COc1ccc(C(C)C)cc1 (centres undefined)	+	i
O=C(Cn1cnc(-c2ccccc2)cc1=O)NCCC(c1ccccc1)c1ccccc1	i	i
C=CCn1c(SCc2nc(-c3ccc(OC)cc3OC)no2)nc2cc3c(cc2c1=O)OCO3	i	i
O=C(NCCOc1cccc(C(F)(F)F)c1)c1ccc([N+](=O)[O-])cc1	+	i
Cc1cccc(NC(=O)CC2SC(=O)N(CC(=O)c3ccccc3)C2=O)c1 (centres undefined)	+!	i
O=C(Nc1onc2c1CSC2)c1cnc2ccccc2n1	i	i
COc1ccccc1CNC(=O)CSc1ccc(NC(=O)c2ccco2)nn1	i	i
CCN(CC)S(=O)(=O)c1ccc(C(=O)Nc2nnc(-c3ccc(Br)s3)o2)cc1	+	i
SMILES	GluA2 TARP mod	GIRK2 activator
CCOc1ccc(NC(=O)CSc2c(CC(C)C)cnc3c2c(=O)n(C)c(=O)n3C)cc1	i	.
CCOC(=O)c1ccc(Nc2nc(C)c([N+](=O)[O-])c(NCc3ccco3)n2)cc1	i	i
Cc1ccc(Cl)cc1N1CCN(C(=O)Cn2c(-c3cnccn3)nc3ccccc32)CC1	+	i
COc1ccccc1NC(=O)CSc1nc(-c2ccccc2)[nH]c1S(=O)(=O)c1ccccc1	+	i
COc1ccccc1C(=O)Nc1nnc(-c2ccc(Br)s2)o1	.	i
COc1cccc2cc(C(=O)CS(=O)(=O)c3ccccc3)c(=O)oc12	+	.
CCc1cc(CC)n(-c2nc3c(c(=O)n(CC(C)C)c(=O)n3C)n2CCOC)n1	i	.
COc1ccc(-c2c(C#N)c(SCC(N)=O)nc3c2C(=O)CC(C)(C)C3)cc1	i	i
CC(C)(C)NC(=O)N1CCC(CNC(=O)c2cc(-c3ccccc3)on2)CC1	i	i
CCc1ccc(OCC(=O)NCCC2=CCCCC2)cc1	+	i
O=C(Nc1ccccc1)Nc1cccc(-c2ccc(N3CCCC3)nn2)c1	i	i
CC(=O)N1CCc2ccc(NC(=O)c3ccc(F)c(F)c3)cc21	i	i
c1ccc(-c2nnc(-c3ccncc3)o2)cc1	i	.
CCN1CCc2c(sc(NC(=O)c3ccc(OC)c(OC)c3)c2-c2nc3ccccc3s2)C1	+	.
COc1cc(Cl)c(C)cc1NC(=O)Cn1nc2c(cc1=O)CCCC2	i	i
CCOc1ccc(OCC)c(S(=O)(=O)N2CCN(c3ccc4nnc(C)n4n3)CC2)c1	i	i
COCC(C)(O)CNC(=O)c1ccccc1C(F)(F)F (centres undefined)	i	i
Cc1ccc(NC(=O)C(=O)NCC(O)(c2ccco2)C2CC2)cc1C (centres undefined)	i	i
COc1ccccc1NC(=O)N1CCN(c2ccc3nnc(-c4ccco4)n3n2)CC1	i	i
O=C(NCC1CCN(C(=O)/C=C/c2ccco2)CC1)c1ccc2c(c1)OCO2	i	i
Cc1ccc(-c2ccc(=O)n(CCCC(=O)N3c4ccccc4CC3C)n2)cc1 (centres undefined)	+	i
CCCC(=O)NCCNc1cc(-n2ccnc2C)ncn1	i	i

Screening data from PubChem.
